Assay results taken from the supplement of paper PMC6555819.

Legend:
Test in all cases: PBM binding z-score (relative to random genomic background probes); higher = stronger binding; sequences stand for … in GC…GCGATTGACAGCGTAGAATGAAGG
[1] = test system: RARb homodimer (NR concentration 270 nM)
Method in brief: (§1)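 Ligand-free nuclear receptor dimers were bound for 1 h to custom Agilent 4×180K protein-binding microarrays. Detection used antibodies against each partner (one per run). Binding z-scores rest on regression-normalized fluorescence, with random background probes as the reference.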

[2] = test system: RARg:RXRa (NR concentration 270 nM, RXRa partner concentration 90 nM)
Method in brief: as §1

[3] = test system: RARg homodimer (NR concentration 270 nM)
Method in brief: as §1

[4] = test system: RXRa DBDmut IVT, anti-RXR (DBD mutation: RXRa K156A/R161A, NR concentration 90 nM)
Method in brief: as §1

[5] = test system: RXRa homodimer (NR concentration 180 nM)
Method in brief: as §1

[6] = test system: THRa:RXRa (NR concentration 90 nM, RXRa partner concentration 90 nM)
Method in brief: as §1

[7] = test system: THRa homodimer (NR concentration 90 nM)
Method in brief: as §1

[8] = test system: VDR homodimer (NR concentration 270 nM)
Method in brief: as §1

Sequence	PBM binding z-score [1]	PBM binding z-score [2]	PBM binding z-score [3]	PBM binding z-score [4]	PBM binding z-score [5]	PBM binding z-score [6]	PBM binding z-score [7]	PBM binding z-score [8]
GCCAGTTGGTCAGTAAAAGGTCACACACCGGTCG	5.25	5.38	4.92	0.354	5.25	3.38	1.65	1.83
CGAACTACGTCAGAACAGGACAGTGAAGGATGAT	-0.0991	-0.0189	0.316	0.247	-0.063	0.397	-0.497	-0.159
ATCGAAAGGTCGGCGAGGTGAGTATACACCGTTT	2.95	3.69	3.91	0.785	3.86	3.29	0.709	0.535
CAAACTAGGTTAAAGGTCAAAGTCGAGCCAACCA	4.47	7.04	5.43	2.13	8.81	3.85	0.829	2.96
AGAATGAGGTTACCTAAGATCAGGGAAACGCTTG	0.84	2.05	1.65	0.932	2.66	3.93	1.05	0.305
GATACAGGGTCAGCTAGAGGCCCGAGTATGGAAA	2.47	4.74	3.86	1.21	4.25	2.49	0.0608	0.402
CCTCGGAGGACGACAGGAGGTCAGAGCTGCCAGA	2.84	2.54	2.08	-0.23	1.84	2.33	0.421	0.665
CCTAGCAGGCCAATCTGGTTCACTCAAGGCTTGA	0.26	-0.172	-0.0939	0.398	-0.304	1.38	-0.212	0.42
CAGCCTAGGTCAGGGCCAGCATAGGAGGAACGTT	2.41	2.93	3.78	-0.352	1.57	1.95	0.423	-0.327
CAAACTAGGTCAGAACAGGACAGTGAAGGATGAT	2.11	2.51	3.33	0.474	1.28	3.7	0.447	0.417
AGAACGAGGGCAATGAGTTGATGGCACGGGTGGC	1.11	0.928	1.54	1.36	0.636	0.857	-0.205	2.62
CAAACTAGGTCACGATAGGTCAAAGTCGAATGAC	4.88	6.44	6.71	2.13	5.99	4.65	2.39	2.02
ACAGACAGGTGAGTGAAGGTAACTTAGCTGGACG	-0.0414	0.357	0.463	-0.514	0.233	1.46	-0.186	-0.226
ATCTCTAGGTAAAGTTCAGAGAAAGATCGATAGA	2.23	2.13	2.6	1.45	1.42	1.13	-0.103	2.03
TAGCCTAGGTCAGATCGGGCCAGAATACGCTATA	1.78	2.58	2.95	-0.569	1.29	4.06	-0.133	-0.288
AATACATGGTCACTAGGCCAGAGTAGGTACGAAT	0.707	0.578	1.01	-0.405	0.58	-0.00579	-0.302	0.15
TCATATAGGTAAAAGGTGAAATTCGGTGTGGTAA	1.8	1.8	0.738	1.92	3.04	1.77	0.523	0.37
TCTTGTAGATCAGCAGATTAAGAAAGCTGGCCAA	-0.767	-0.275	-0.543	0.615	-0.121	-0.329	-0.892	-0.178
ATCTCTAGGTAACGAGTTCAGTGAAAGAGAGGAC	1.67	1.08	1.07	1.58	1.01	1.97	1.21	4.11
GATAGAGGGTCAGCTAGAGGCCAGAGTATGGAAA	3.28	6.38	4.5	0.579	3.71	2.39	-0.103	0.387
CTGAGTAGGTTATGGGGCATTCAGGCAACGGTGA	0.905	0.544	0.679	-0.017	0.713	0.647	-0.0528	-0.0687
ATATGTAGGTTACATCCGGGTCATTCAGGCTATG	3.04	3.77	2.17	1.01	3.39	3.75	2.57	2.83
ATCGAAAGTTCGTGAGGTGAGTATACAGAAAGGC	1.8	2.22	1.86	2.13	1.78	2.23	1.23	1.22
TCTTCTAGATCAATAGAGGTTAAGAAAGTGCGCT	1.17	1.06	0.808	0.902	1.4	1.96	-0.514	0.255
TCTGCTAGGTCAGTTGATCAGCTAACGAGCTGCC	2.08	2.57	3.41	0.576	0.945	1.28	0.115	-0.722
GCGACTGGAGCAAAGCAGGTTACCATAAGGTTGG	0.0117	-0.319	-0.395	-0.723	0.0642	1.75	-0.495	-0.492
TAGCTTAGGTCATGCGGGCCAGTATAGTGTCGGC	3.21	3.97	4.75	1.31	2.97	3.6	2.34	0.954
ATCGAAAGGTCGAGGTGAGTTTAGAGAAAGGGAA	3.07	4.88	4.68	1.24	4.47	3.01	0.695	2.21
